Data on 25 compounds can be found in PubChem BioAssay.

Several values for one entry are separate records, joined by “and”; a condition that tells them apart may be missing. Equal entries are not always repeated. Where a structure was tested more than once in an assay, its records may differ in their call. Activity calls are given as the source filed them.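 Rule for the calls, unless noted: active = z-score of at least 1.8 in each of two replicates, scored against plate mean and spread of sample wells; inactive = the rest.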

Assay [1] deals with NAD(+) hydrolase SARM1 (Homo sapiens) (UniProt Q6SZW1). Nature of the assay: blocking NAD cleavage by SARM1 SAM-TIR – cell lysate, NAD-Glo luminescence (AID 1508614;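 active = compound whose remaining NAD level is above about 45 nM, limit read from the data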;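 note: higher remaining NAD means stronger inhibition of SARM1 NADase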). As to conditions: SAM-TIR HEK293T lysate NADase, at 1 µM, stronger effect = higher value.
Chain of NAD(+) hydrolase SARM1 (Homo sapiens) (Q6SZW1 whole entry, looked up, the tested form may be a part): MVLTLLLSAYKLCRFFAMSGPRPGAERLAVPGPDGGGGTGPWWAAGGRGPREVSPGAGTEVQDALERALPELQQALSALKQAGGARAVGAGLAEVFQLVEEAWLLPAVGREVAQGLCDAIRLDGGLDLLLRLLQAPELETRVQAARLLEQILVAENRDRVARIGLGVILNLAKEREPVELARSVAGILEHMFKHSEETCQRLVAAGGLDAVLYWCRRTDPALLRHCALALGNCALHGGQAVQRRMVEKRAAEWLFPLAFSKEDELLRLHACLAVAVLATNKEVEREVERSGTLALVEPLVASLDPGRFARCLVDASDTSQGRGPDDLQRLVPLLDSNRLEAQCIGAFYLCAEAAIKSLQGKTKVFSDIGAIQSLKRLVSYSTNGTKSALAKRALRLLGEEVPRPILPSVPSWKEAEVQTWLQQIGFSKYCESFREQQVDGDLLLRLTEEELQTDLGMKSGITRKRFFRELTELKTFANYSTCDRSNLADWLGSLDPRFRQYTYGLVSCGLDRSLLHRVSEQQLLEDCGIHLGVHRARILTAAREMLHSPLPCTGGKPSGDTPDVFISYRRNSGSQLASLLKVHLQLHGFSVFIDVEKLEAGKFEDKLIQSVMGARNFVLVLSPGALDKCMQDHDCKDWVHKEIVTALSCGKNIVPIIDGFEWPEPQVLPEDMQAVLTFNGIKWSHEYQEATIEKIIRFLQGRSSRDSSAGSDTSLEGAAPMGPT
The target of assay [2] is Mitogen-activated protein kinase 7 (Homo sapiens) (UniProt Q13164). Nature of the assay: Gal4-ERK5 driven luciferase induction – cell-based, HTS, primary screen (AID 1508626;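 active = luciferase signal above three times the same-plate solvent-only control wells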;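 note: luciferase driven by Gal4-ERK5 fusion binding five Gal4 sites before minimal TATA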). The settings on record: HeLa Gal4-ERK5 transactivation, 18 h, at 5 µM, stronger effect = higher value.
Chain of Mitogen-activated protein kinase 7 (Homo sapiens) (Q13164 whole entry, looked up, the tested form may be a part): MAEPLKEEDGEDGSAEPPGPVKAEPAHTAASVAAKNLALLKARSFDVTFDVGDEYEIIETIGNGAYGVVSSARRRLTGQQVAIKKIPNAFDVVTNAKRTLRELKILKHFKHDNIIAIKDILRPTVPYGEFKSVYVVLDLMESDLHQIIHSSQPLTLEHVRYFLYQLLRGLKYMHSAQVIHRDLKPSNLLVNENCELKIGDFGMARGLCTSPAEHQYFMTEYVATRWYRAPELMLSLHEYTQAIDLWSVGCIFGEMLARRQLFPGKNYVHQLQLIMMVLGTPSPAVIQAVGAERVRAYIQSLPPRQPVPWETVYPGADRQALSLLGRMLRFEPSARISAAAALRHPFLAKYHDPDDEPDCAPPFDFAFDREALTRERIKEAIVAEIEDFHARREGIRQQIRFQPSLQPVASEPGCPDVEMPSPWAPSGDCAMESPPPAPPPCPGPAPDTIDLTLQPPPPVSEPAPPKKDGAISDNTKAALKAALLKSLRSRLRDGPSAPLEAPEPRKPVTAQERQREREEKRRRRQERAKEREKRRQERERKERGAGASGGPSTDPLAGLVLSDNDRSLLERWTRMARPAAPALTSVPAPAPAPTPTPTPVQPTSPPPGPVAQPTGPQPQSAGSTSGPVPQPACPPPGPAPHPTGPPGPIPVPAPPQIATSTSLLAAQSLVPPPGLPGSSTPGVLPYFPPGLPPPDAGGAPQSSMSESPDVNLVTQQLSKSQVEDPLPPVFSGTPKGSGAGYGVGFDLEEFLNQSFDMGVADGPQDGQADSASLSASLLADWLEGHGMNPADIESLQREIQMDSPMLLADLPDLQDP
Assay [3] in a line: galactose survival enhancers in mitochondrial complex I cybrids – cell-based, galactose medium, ATP luminescence, primary screen (AID 1645843).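 Note: positive z means more ATP and so rescue of galactose-driven cybrid death.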 As to conditions: complex I mutant cybrid cells, 72 h, stronger effect = higher value.

`CC(=O)NCCCCCC(=O)O`: the remaining NAD in assay [1] was 10 nM (inactive). Also, in assay [2], the luciferase signal is 76 AU (inactive).

As for `CCOC(=O)c1ccc(N)cc1`, the remaining NAD in assay [1] is 10 nM (inactive). Further, the luciferase signal in assay [2] is 112 AU (inactive).

On to `NC[C@H]1O[C@H](O[C@H]2[C@H](O)[C@@H](O[C@H]3O[C@H](CO)[C@@H](O)[C@H](N)[C@H]3O)[C@H](N)C[C@@H]2N)[C@H](N)[C@@H](O)[C@@H]1O`, for which the remaining NAD in assay [1] was 10 nM (inactive). In addition, the luciferase signal in assay [2] is 76 AU (inactive).

As for `CCOC(=O)[C@H](CCc1ccccc1)N[C@@H](C)C(=O)N1CCC[C@H]1C(=O)O`, in assay [1], the remaining NAD was 10 nM (inactive). The luciferase signal in assay [2] was 64 AU (inactive). In assay [3], the z-score is 0.27 (inactive).

`Fc1ccc(C(c2ccc(F)cc2)N2CCN(C/C=C/c3ccccc3)CC2)cc1`: in assay [1], the remaining NAD was 10 nM (inactive). In addition, in assay [2], the luciferase signal was 116 AU (inactive). In assay [3], the z-score is -1.04 (inactive) and -1.24 (inactive) and -2.23 (inactive).

In the case of `CCOC(=O)C1=C[C@]2(CC)CCCN3CCc4c(n1c1ccccc41)[C@@H]32`, in assay [1], the remaining NAD is 10 nM (inactive). For the same compound, the luciferase signal in assay [2] was 52 AU (inactive). Besides, the z-score in assay [3] was 0.33 (inactive) and -0.95 (inactive) and -0.445 (inactive).

Consider `O=C(CCCN1CCN(c2ccccn2)CC1)c1ccc(F)cc1`, for which the remaining NAD in assay [1] was 10 nM (inactive). Moreover, the luciferase signal in assay [2] was 92 AU (inactive). Moreover, the z-score in assay [3] is -0.625 (inactive).

As for `Cc1ncc([N+](=O)[O-])n1CCO`, the remaining NAD in assay [1] is 10 nM (inactive). Moreover, in assay [2], the luciferase signal is 56 AU (inactive). In assay [3], the z-score was 1.04 (inactive) and 0.355 (inactive).

`NCCS(=O)(=O)O`: in assay [1], the remaining NAD is 10 nM (inactive). Moreover, in assay [2], the luciferase signal is 80 AU (inactive). Also, the z-score in assay [3] is 0.675 (inactive).

`CC(C)(Oc1ccc(CCNC(=O)c2ccc(Cl)cc2)cc1)C(=O)O`: the remaining NAD in assay [1] was 10 nM (inactive). Further, the luciferase signal in assay [2] was 40 AU (inactive). In addition, the z-score in assay [3] was 0.225 (inactive) and 0.83 (inactive).

Regarding `CN(C)CCCN1c2ccccc2Sc2ccccc21`, the remaining NAD in assay [1] is 10 nM (inactive). The luciferase signal in assay [2] was 44 AU (inactive). Besides, the z-score in assay [3] was -0.99 (inactive).

For the compound `O=C(N[C@H](CO)[C@H](O)c1ccc([N+](=O)[O-])cc1)C(Cl)Cl`, the remaining NAD in assay [1] was 10 nM (inactive). Besides, in assay [2], the luciferase signal was 88 AU (inactive). In assay [3], the z-score was -0.74 (inactive).

In the case of `NC(CO)C(=O)NNCc1ccc(O)c(O)c1O` (configuration not stated), in assay [1], the remaining NAD was 10 nM (inactive). Also, the luciferase signal in assay [2] was 132 AU (inactive). The z-score in assay [3] was -1.5 (inactive) and -0.255 (inactive).

Turning to `CN1Cc2c(N)cccc2C(c2ccccc2)C1` (configuration not stated), in assay [1], the remaining NAD is 17 nM (inactive). The luciferase signal in assay [2] is 88 AU (inactive). Besides, in assay [3], the z-score was -0.015 (inactive).

Take `CN(C)[C@@H]1C(=O)C(C(N)=O)=C(O)[C@@]2(O)C(=O)C3=C(O)c4c(O)ccc(Cl)c4[C@@H](O)[C@H]3C[C@@H]12`: the remaining NAD in assay [1] was 10 nM (inactive). Also, in assay [2], the luciferase signal is 36 AU (inactive). Further, the z-score in assay [3] is 2.89 (active).

As to `CC(=O)O[C@]1(C(C)=O)CC[C@H]2[C@@H]3C=C(Cl)C4=CC(=O)[C@@H]5C[C@@H]5[C@]4(C)[C@H]3CC[C@@]21C`, in assay [1], the remaining NAD is 10 nM (inactive). In assay [2], the luciferase signal is 52 AU (inactive). Also, the z-score in assay [3] is 1.89 (inactive) and 0.36 (inactive).

Take `Oc1c(Cl)cc(Cl)c(Cl)c1Cc1c(O)c(Cl)cc(Cl)c1Cl`: in assay [1], the remaining NAD is 10 nM (inactive). In assay [2], the luciferase signal is 28 AU (inactive). The z-score in assay [3] is -1.5 (inactive).

Take `CN(C)CCC(c1ccccc1)c1ccccn1` (configuration not stated): in assay [1], the remaining NAD is 10 nM (inactive). For the same compound, the luciferase signal in assay [2] was 44 AU (inactive). Besides, the z-score in assay [3] was 0.62 (inactive) and -0.17 (inactive).

Turning to `C#CCN(C)Cc1ccccc1`, in assay [1], the remaining NAD was 10 nM (inactive). Further, the luciferase signal in assay [2] is 60 AU (inactive). For the same compound, the z-score in assay [3] was 0.465 (inactive) and 0.37 (inactive).

In the case of `CC1(C)NC(=O)N(c2ccc([N+](=O)[O-])c(C(F)(F)F)c2)C1=O`, in assay [1], the remaining NAD was 10 nM (inactive). For the same compound, in assay [2], the luciferase signal is 100 AU (inactive). Further, the z-score in assay [3] is -0.59 (inactive) and -0.55 (inactive).

For `O=C(NC(Cc1cc(=O)[nH]c2ccccc12)C(=O)O)c1ccc(Cl)cc1` (configuration not stated), in assay [1], the remaining NAD was 10 nM (inactive). Moreover, the luciferase signal in assay [2] is 40 AU (inactive). Besides, the z-score in assay [3] was 0.47 (inactive).

For the compound `NC[C@H](O)c1ccc(O)c(O)c1`, the remaining NAD in assay [1] was 10 nM (inactive). In assay [2], the luciferase signal is 60 AU (inactive). Moreover, in assay [3], the z-score is -1.45 (inactive) and -1.61 (inactive) and -1.02 (inactive).

`CN1CCN2c3ccccc3Cc3ccccc3C2C1` (configuration not stated): in assay [1], the remaining NAD is 10 nM (inactive). In addition, in assay [2], the luciferase signal is 48 AU (inactive). The z-score in assay [3] is -0.385 (inactive) and 2.53 (active) and -0.36 (inactive).

On to `NCCCCCC(=O)O`, for which the remaining NAD in assay [1] is 10 nM (inactive). Also, the luciferase signal in assay [2] is 40 AU (inactive). The z-score in assay [3] is 1.05 (inactive).

On to `O=P(O)(O)C(O)(Cc1cccnc1)P(=O)(O)O`, for which the remaining NAD in assay [1] was 10 nM (inactive). Also, the luciferase signal in assay [2] is 1260 AU (active). The z-score in assay [3] is 0.515 (inactive).
